Assay [1] is described as follows: NCI Yeast Anticancer Drug Screen. Data for the rad50 strain (AID 155).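 Note: 0% = growth of vehicle-only cultures of the same strain.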 Conditions: S. cerevisiae rad50 strain growth inhibition; at 50.0 µM; stronger effect = higher value. The procedure, abridged:
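Growth of the mutant yeast was measured after compound exposure and referenced to vehicle-treated cultures.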

The nature of assay [2]: NCI Yeast Anticancer Drug Screen. Data for the mec2-1 strain (AID 157). Conditions: S. cerevisiae mec2-1 strain, at 50.0 µM, stronger effect = higher value. Summed up: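 mec2-1 yeast strain, carrying an alteration in DNA damage repair or cell cycle control, was exposed to compounds; growth inhibition was measured relative to vehicle-treated controls.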
Assay [3] in a line: NCI Yeast Anticancer Drug Screen. Data for the sgs1 mgt1 strain (AID 161).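 Note: 0% = growth of cultures given vehicle only.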 The note with it: S. cerevisiae sgs1 mgt1 strain, at 50.0 µM, stronger effect = higher value. Summed up: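 Growth of a repair-deficient yeast mutant was monitored after compound treatment and expressed as inhibition relative to vehicle-treated cultures.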
Assay [4] in a line: NCI Yeast Anticancer Drug Screen. Data for the cln2 rad14 strain (AID 165).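 Note: 0% = growth equal to vehicle treated cultures.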 Conditions: S. cerevisiae cln2 rad14 strain, at 50.0 µM, stronger effect = higher value. The procedure, abridged:
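Yeast carrying cln2 and rad14 alterations (cell cycle control and DNA damage repair) were exposed to compounds. Growth inhibition was measured against vehicle-treated controls.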

Assay [5] in a line: NCI Yeast Anticancer Drug Screen. Data for the bub3 strain (AID 167). Conditions: S. cerevisiae bub3 mutant strain, at 50.0 µM, stronger effect = higher value. Summed up: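 Whole-cell yeast assay. The mutant strain was incubated with compounds, and growth inhibition was determined by comparison with vehicle-treated cells.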
Assay [6] in a line: NCI Yeast Anticancer Drug Screen. Data for the mlh1 rad18 strain (AID 175). Conditions: S. cerevisiae mlh1 rad18 strain growth inhibition; at 50.0 µM; stronger effect = higher value. Summed up: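 Growth inhibition of the yeast strain was measured after compound exposure and expressed relative to vehicle-treated controls. The strain carries defined defects in DNA damage repair.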

About 79,000 compounds went through this panel and 15% of them were active in at least one assay; those are over-represented in the sample as a whole. Values without a mark were called inactive. The source made the active and inactive calls. Cut-off read from the data, not from the text of the source: active = growth inhibition above about 70%; inactive = the rest.

`CC1(C)C(=O)N=C(N)N1C(=O)OCc1ccccc1`: the growth inhibition in assay [1] was -11.9%; in assay [2], -4.45%; in assay [3] it was -6.6%; in assay [4], 13.8%; in assay [5], -10%.
In the case of `CCOC(=O)C(Cc1ccc(N=NN(C)C)cc1)NC(=O)CC1c2ccccc2-c2ccccc21` (stereo not drawn), the growth inhibition was 13.8% in assay [1]; 7.2% in assay [2]; 20.7% in assay [3]; -6.25% in assay [4]; 47.6% in assay [5].
`O=C(NCc1ccccc1)C(c1ccccc1)c1ccccc1`: the growth inhibition in assay [1] was 1.85%; in assay [2] it was 4.9%; in assay [3], 2.6%; in assay [4], 5.7%; in assay [5], -9.1%.
For `O=S(=O)(NC1c2ccccc2Oc2ccccc21)c1ccc2ccccc2c1` the same measures were 28.4%, 11.1%, 16.6%, 19.1% and 9.65%.
For `Nc1cc(C(=O)O)cc2ccccc12` the same measures were 14.8%, -5.35%, 0.1%, -7.95% and -2.95%.
Take `O=C(O)c1cc2c(c3c1CCCC3)CCC1CCCC21` (stereo not drawn): the growth inhibition is 13.2% in assay [1]; 26.4% in assay [2]; 33.4% in assay [3]; -6.25% in assay [4]; 20.8% in assay [5].
For `CCC(CO)NC(=O)/C=C/c1ccccc1Cl` (stereo not drawn), the growth inhibition in assay [1] is 7%; in assay [2], 14.4%; in assay [3], 1.55%; in assay [4] it was 2.3%; in assay [5], -0.7%.
For `O=C(Nc1ccccc1)OCC#CCOC(=O)Nc1ccccc1` the same measures were 27.4%, 11.7%, 17.6%, -60.5% and 2.45%.
For `CC(=O)O[C@H]1CC[C@]2(C)C3CC[C@]4(C)C([C@H](C)CCCC(C)C)CCC4[C@]3(/C=N/O)n3c(=O)n(-c4ccccc4)c(=O)n3[C@]2(/C=N\O)C1` (stereo partly drawn) the same measures were 28%, 35.2%, 28.8%, 9.7% and 38.9%.
For `Cc1nc(NCCNCCO)nc2c1C(=O)Nc1ccccc1N2` the same measures were -43.9%, -50.8%, -7.65%, -5.3% and -3.9%.
In the case of `O=C(c1ccccc1)c1cccs1`, the growth inhibition is -19.3% in assay [1]; -1.9% in assay [2]; -12.7% in assay [3]; -45.6% in assay [4]; -14.5% in assay [5].
With `COC(=Nc1cccc2ccccc12)Nc1cccc2ccccc12`, the growth inhibition in assay [1] was 1.95%; in assay [2], -3.5%; in assay [3], -4.35%; in assay [4] it was 7.95%; in assay [5], -2.3%.
The like results for `O=C(O)C(=Cc1ccc(-c2ccc([N+](=O)[O-])cc2)o1)C(=O)O` were, in that order, 6.95%, 0.7%, -12.8%, 29.9% and 15.8%.
In the case of `Cc1cc(=O)[nH]c2[nH][nH]c(=O)c12`, the growth inhibition was -12.3% in assay [1]; -28.6% in assay [2]; -43.6% in assay [3]; -7.35% in assay [4]; 2.85% in assay [5].
For `CCOC(=O)c1ccc(N=Nc2ccc(N(CCC#N)CCC#N)cc2C)cc1` the same measures were -47.5%, -50.6%, -27.4%, -4.4% and -36.8%.
Consider `O=[N+]([O-])c1cccc(SNSc2cccc([N+](=O)[O-])c2)c1`, for which the growth inhibition was 29% in assay [1]; 12.8% in assay [2]; 8.4% in assay [3]; -35.5% in assay [4]; 9.8% in assay [5].
The like results for `CS(=O)(=O)Nc1ccc(NS(C)(=O)=O)cc1` were, in that order, 1.6%, 17.5%, 4.45%, 1.75% and 2.9%.
Regarding `O=C1NC(=O)C(=O)N1`, the growth inhibition in assay [1] was 25.8%; in assay [2], 13.4%; in assay [3] it was 8.65%; in assay [4], 16.4%; in assay [5], 27.8%.
With `CCc1cc2c(c3c1CCCC3=O)CC1(Cc3ccc(C(=O)OC)cc3C1)C2` (stereo not drawn), the growth inhibition in assay [1] was -8.05%; in assay [2] it was -28.9%; in assay [3], -7.6%; in assay [4] it was -20.6%; in assay [5], -8.95%.
The like results for `O=C(CC(=O)n1nc(-c2ccccc2)c(N=Nc2ccc(Cl)cc2)c1-c1ccccc1)Nc1ccc(Cl)cc1` were, in that order, -6.75%, -19.1%, -11.9%, -19.3% and -11.1%.
For `O=C(COc1ccc(F)cc1)OCCO`, the growth inhibition in assay [1] is 13.9%; in assay [2], -20.9%; in assay [3] it was -2.55%; in assay [4], -33.2%; in assay [5], -15.3%.
For `NC(=O)c1nsc(-c2ccc([N+](=O)[O-])cc2)c1N` the same measures were -10.8%, 0.9%, -1.8%, 30.6% and -17.8%.
For `COc1cccc(/C=C\c2ccc(O)cc2)c1` the same measures were 87% (active), 91% (active), 92% (active), 92% (active) and 91.2% (active).
With `CCOc1ccc(N)c([N+](=O)[O-])c1`, the growth inhibition is 4.65% in assay [1]; 21.9% in assay [2]; 22.9% in assay [3]; -34.4% in assay [4]; -7.75% in assay [5].
The like results for `Nc1c(Cl)ncnc1NCCCCCCCCCCCCNc1ncnc(Cl)c1N` were, in that order, -6.4%, 1.75%, 26.1%, -8.95% and -9.7%.
For `CCCCCCCCCCCCCC(N)=O` the same measures were -30.8%, -46.5%, -18.2%, 4.85% and -28.7%.
For `CC(C)C(O)(C(=O)O)C(C)C` the same measures were 11.1%, -11%, -4.1%, -4.3% and -17.9%.
For `CC(=O)c1cccc(F)c1C(C)c1ccc2ccccc2c1` (stereo not drawn), the growth inhibition in assay [1] was -3.85%; in assay [2] it was 0.6%; in assay [3] it was -8.8%; in assay [4], 3.35%; in assay [5] it was 15.4%.
For `CS(=O)(=O)OCC(Cc1ccccc1)N1C(=O)c2ccccc2C1=O` (stereo not drawn) the same measures were 1.3%, 4.05%, 17.9%, 12.2% and 26.9%.
For `c1ccc2nc(N3CCCC3)c(N3CCCC3)nc2c1` the same measures were -8.75%, -12.6%, -10.7%, -21.4% and 57.8%.
Regarding `O=C(c1ccccc1Cl)c1ccc2ccccc2c1C(=O)O`, the growth inhibition is 2.5% in assay [1]; -0.55% in assay [2]; -0.6% in assay [3]; 6% in assay [4]; -10% in assay [5].
As to `O=C(O)/C=C/C(=O)Nc1cc(Cl)cc2c1-c1c(Cl)cc(Cl)cc1C2O` (stereo not drawn), the growth inhibition in assay [1] was 83.7% (active); in assay [2], 54%; in assay [3], 84% (active); in assay [4], -5.45%; in assay [5], 11.3%.
The like results for `CN(C)c1ncnc2c1cnn2C1OC(CO)C(O)C1O` (stereo not drawn) were, in that order, 5.85%, 14.2%, 17.3%, 15.2% and 19.6%.
As to `COc1ccc2occc2c1`, the growth inhibition in assay [1] is 0%; in assay [2], -1.55%; in assay [3], -17.7%; in assay [4] it was 2.7%; in assay [5] it was -0.75%.
The like results for `COC(=O)C(C)(NC(=O)C(CC(=O)OC(C)(C)C)NC(=O)OC(C)(C)C)c1ccccc1` (stereo not drawn) were, in that order, 41.5%, 16%, 46.5%, 35.8% and 36.7%.
For `Cc1cc2cc3oc(C)cc3cc2o1` the same measures were 6.3%, -6.45%, -7.8%, -45.6% and -0.8%.
For the compound `CCC1SC(C)C(=O)NC1=O` (stereo not drawn), the growth inhibition in assay [1] is -14.8%; in assay [2] it was 3.9%; in assay [3] it was -0.7%; in assay [4] it was -14.3%; in assay [5], -8.2%.
The like results for `CC(C)CN(CC(C)C)C(=O)CCl` were, in that order, -3.1%, -0.3%, 14.1%, -15.9% and 6%.
Take `COc1ccc(C(=O)Nc2ccccc2CCC2CCCCN2C)cc1` (stereo not drawn): the growth inhibition is 29.2% in assay [1]; 3% in assay [2]; 10.3% in assay [3]; 22.4% in assay [4]; 1.15% in assay [5].
As for `COC1C=C(Br)C(=O)C(C)O1` (stereo not drawn), the growth inhibition is 5.7% in assay [1]; 1.3% in assay [2]; -25.6% in assay [3]; -2.3% in assay [4]; 21.2% in assay [5].
Consider `CC1CC(c2ccccc2)=Nc2ccccc2S1` (stereo not drawn), for which the growth inhibition in assay [1] is 18.2%; in assay [2], 12.9%; in assay [3], 16.2%; in assay [4], 19.5%; in assay [5], 6.5%; in assay [6] it was -9.4%.
As to `CCCCCCCCCCCCC(F)C(=O)OCC1OC(n2cc(C)c(=O)[nH]c2=O)CC1N=[N+]=[N-]` (stereo not drawn), the growth inhibition in assay [1] is 3.25%; in assay [2] it was -15.7%; in assay [3], 36.4%; in assay [4], -14.8%; in assay [5] it was 10.7%; in assay [6], 14.8%.
With `CCN(CC)n1c(N)nc2c1c(=O)n(C)c(=O)n2C`, the growth inhibition in assay [1] is -9.05%; in assay [2], -6.65%; in assay [3], 2.95%; in assay [4] it was -24.6%; in assay [5], 9.65%; in assay [6], 13.3%.

Values taken from PubChem BioAssay (NCI).
